Inconclusive results are not listed. Entries that show only a call come without a potency. Activity calls are given as the source filed them. Unless noted, calls come from the whole dose curve; as a rule, active = well fitted curve in the direction sought with a large enough effect in the repeat runs; inconclusive = weak or mixed curves; inactive = no such curve, though single readings can be large; an effect the other way counts as inactive or inconclusive.
Columns and labels:
[1] = qHTS assay to identify small molecule agonists of the androgen receptor (AR) signaling pathway in the presence of an antagonist - cell viability counter screen (AID 1259379); note: nearly all actives have a fitted effect of over 25% in size; note: potency is the fitted concentration of half-maximal effect
Summary of the method: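 Cells: MDA-kb2 (MMTV-luc, AR and GR elements), 3,000/well, 5 hr settle. Added: nilutamide 3.0uM final, then compounds (15 conc.). Incubation: 16 hr, 37C, no CO2. Read-out: CellTiter-Fluor, 1 hr, fluorescence.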

[2] = qHTS assay to identify small molecule antagonists of the estrogen receptor beta (ER-beta) signaling pathway - cell viability counter screen (AID 1259382);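 note: HEK293T cells carrying ER-beta-UAS-bla reporter stimulated with estradiol; series mostly up to about 92 µM; nearly all actives have a fitted effect of over 55% in size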
Summary of the method: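 Cells: ER-beta-UAS-bla HEK293T, 2,000/well, 2% CS-FBS, 6 hr settle. Cpd + E2 (1nM final), 16 hr, 37C/5% CO2. Bla FRET substrate 2 hr RT, then CellTiter-Glo 30 min RT, luminescence.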

[3] = molecular target: Estrogen receptor (Homo sapiens) (UniProt P03372); experiment: qHTS assay to identify small molecule agonists of the estrogen receptor alpha (ER-alpha) signaling pathway in the presence of an antagonist (AID 1259383; calls by dose curve; note: top concentration of the series differs between compounds; nearly all actives have a fitted effect of over 15% in size)
Summary of the method: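 VM7Luc4E2, endog. ER-alpha + 4×ERE-luc; charcoal-stripped FBS, phenol red-free, 5 d; 24hr plating; +10.0nM ICI-182,780 (final); cpds 15 conc, 22hr, 37C/5% CO2; ONE-Glo luminescence.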

[4] = qHTS assay to identify small molecule agonists or antagonists of the thyroid stimulating hormone receptor (TSHR) signaling pathway - wild type cell line counter screen (AID 1259384; calls by dose curve)
Summary of the method: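 Wild-type Hek293 cells, 800/well, 18 h at 37C, then compound with Ro20-1724 for 30 min RT. cAMP by HTRF (cAMP-d2/anti-cAMP cryptate), 1 h RT, fluorescence read. 15 concentrations, triplicates.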

[5] = molecular target: Thyrotropin receptor (Homo sapiens) (UniProt P16473); experiment: qHTS assay to identify small molecule antagonists of the thyroid stimulating hormone receptor (TSHR) signaling pathway (AID 1259385; calls by dose curve; note: nearly all actives have a fitted effect of over 20% in size)
Summary of the method: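 TSHR-HEK293 cells (800/well) plated 18 h, then compounds with Ro20-1724 and TSH at 1.5 ng/mL final, 30 min at room temperature. cAMP quantified by HTRF (cAMP-d2/anti-cAMP-cryptate, 1 h); 15 concentrations in triplicate.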

[6] = qHTS assay to identify small molecule agonists of the estrogen receptor alpha (ER-alpha) signaling pathway in the presence of an antagonist - cell viability counter screen (AID 1259386);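 note: cells exposed to compounds for 22 h at 37 °C before the viability read; nearly all actives have a fitted effect of over 30% in size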; note: potency is the fitted concentration of half-maximal effect
Summary of the method: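 VM7Luc4E2, stripped-serum pre-culture 5 d; 24hr plating; +ICI-182,780 10.0nM final; cpds 15 conc, 22hr, 37C/5% CO2; CellTiter-Fluor added at 21hr, fluorescence 1hr later.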

[7] = molecular target: Progesterone receptor (Homo sapiens) (UniProt P06401); experiment: qHTS assay to identify small molecule agonists of the progesterone receptor (PR) signaling pathway (AID 1346784; calls by dose curve; note: nearly all actives have a fitted effect of over 30% in size)
Summary of the method: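 Fluorescence from LiveBLAzer B/G FRET substrate cleavage (2 hr, RT) reported PR activation in PR-UAS-bla HEK 293T cells treated 16 hr at 37C/5% CO2 with compounds; medium contained 2% charcoal-stripped FBS.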

[8] = molecular target: Progesterone receptor (Homo sapiens) (UniProt P06401); experiment: qHTS assay to identify small molecule antagonists of the progesterone receptor (PR) signaling pathway (AID 1346795; active = well fitted inhibition curve with a large enough effect in the signal ratio in the repeat runs, not every such curve was filed as active; the % refers to the signal ratio; note: potency is the fitted concentration of half-maximal effect)
Summary of the method: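 Fluorescence intensity measured 2 hr after adding beta-lactamase FRET substrate to PR-UAS-bla HEK293T cells that had been co-treated 16 hr with compound and 1 nM R5020 (final concentration) in 2% charcoal-stripped FBS.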

[9] = qHTS assay to identify small molecule antagonists of the progesterone receptor (PR) signaling pathway - cell viability counter screen (AID 1346798); note: nearly all actives have a fitted effect of over 50% in size; note: potency is the fitted concentration of half-maximal effect
Summary of the method: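 CellTiter-Glo luminescence; PR-UAS-bla HEK293T, 3,000 cells/well; compound + R5020, 16 hr, 37C/5% CO2; 30 min RT before read.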

[10] = qHTS assay to identify small molecule agonists of the progesterone receptor (PR) signaling pathway - cell viability counter screen (AID 1346799; calls by dose curve; note: nearly all actives have a fitted effect of over 45% in size; note: potency is the fitted concentration of half-maximal effect)
Summary of the method: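 In parallel with the beta-lactamase readout, cytotoxicity toward PR-UAS-bla HEK293T cells was measured by CellTiter-Glo luminescence following 16 hr compound incubation in 2% charcoal-stripped FBS medium.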

[11] = qHTS assay to identify small molecule antagonists of the TGF-beta/Smad signaling pathway - cell viability counter screen (AID 1346824); note: nearly all actives have a fitted effect of over 50% in size
Summary of the method: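 SBE-bla HEK 293T cells, incubated overnight, then compound plus 0.25 ng/mL TGF-beta1 (stock added) for 5 hr at 37 C. Viability was read in the same wells by CellTiter-Glo luminescence after 30 min at room temperature.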

[12] = qHTS assay to identify small molecule agonists of the TGF-beta/Smad signaling pathway - cell viability counter screen (AID 1346829); note: top concentration of the series differs between compounds; nearly all actives have a fitted effect of over 45% in size
Summary of the method: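 Cytotoxicity counter screen: CellTiter-Glo luminescence (30 min, room temperature) measured in the SBE-bla HEK 293T reporter wells after 5 hr compound treatment at 37 C and the 2 hr substrate step.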

[13] = qHTS assay to identify small molecule agonists of the TGF-beta/Smad signaling pathway (AID 1346859; active = well fitted activation curve with a large enough effect in the signal ratio in the repeat runs, not every such curve was filed as active; the % refers to the signal ratio; note: series mostly up to about 77 µM)
Summary of the method: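 After overnight seeding, SBE-bla HEK 293T cells are dosed with compounds in DMSO and kept 5 hr at 37 C, 5% CO2. LiveBLAzer-type FRET substrate is then applied for 2 hr at room temperature.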

[14] = molecular target: Thyrotropin-releasing hormone receptor (Homo sapiens) (UniProt P34981); experiment: qHTS assay to identify small molecule antagonists of the thyrotropin-releasing hormone receptor (TRHR) signaling pathway (AID 1346877; active = well fitted inhibition curve with a large enough effect in the repeat runs, not every such curve was filed as active; note: series mostly up to about 51 µM)
Summary of the method: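 Intracellular calcium fluorescence, read kinetically every second over 3 min, reports TRH-evoked signalling in HEK293 cells carrying TRHR. Test compounds were added 5 min ahead of a 1 nM TRH challenge.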

[15] = molecular target: Thyrotropin-releasing hormone receptor (Homo sapiens) (UniProt P34981); experiment: qHTS assay to identify small molecule agonists of the thyrotropin-releasing hormone receptor (TRHR) signaling pathway (AID 1346891; calls by dose curve;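 note: HEK293 cells expressing TRHR with calcium dye readout; series mostly up to about 58 µM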)
Summary of the method: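 Compounds were tested as agonists at 15 concentrations, in triplicate, on TRHR-Hek293 cells; calcium-sensitive dye fluorescence was recorded for 3 min following addition.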

[16] = Human pregnane X receptor (PXR) small molecule agonists, qHTS cell viability counter screen (AID 1346977); note: nearly all actives have a fitted effect of over 50% in size; note: potency is the fitted concentration of half-maximal effect
Summary of the method: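 Viability counter screen: CellTiter-Fluor signal in PXR-Luc HepG2 cells, 24hr compound exposure, 37C, 5% CO2.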

[17] = Caspase-3/7 induction in HepG2 cells by small molecules, qHTS assay (AID 1346978); note: nearly all actives have a fitted effect of over 15% in size
Summary of the method: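 Wild-type HepG2 cells, 2,000/well, settled 5 hr at 37 C and 5% CO2, then compound-treated for 17 hr; caspase-3/7 activity read by luminescent Caspase-Glo 3/7 after 30 min at room temperature.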

[18] = molecular target: Androgen receptor (Homo sapiens) (UniProt P10275); experiment: qHTS assay to identify small molecule agonists of the androgen receptor (AR) signaling pathway in the presence of an antagonist (AID 1259381; calls by dose curve; note: nearly all actives have a fitted effect of over 15% in size)
Summary of the method: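 MDA-kb2 cells, 3,000/well, rested 5hr at 37C/0% CO2 → nilutamide 3.0uM final or buffer → compounds, 15 conc. → 16hr at 37C → ONE-Glo, 30min RT → luminescence.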

[19] = qHTS assay to identify small molecule agonists of the estrogen receptor beta (ER-beta) signaling pathway - cell viability counter screen (AID 1259380); note: potency is the fitted concentration of half-maximal effect; nearly all actives have a fitted effect of over 30% in size
Summary of the method: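 HEK293T ER-beta-UAS-bla; 2% CS-FBS; 6 hr pre-plate, 16 hr cpd at 37C/5% CO2; LiveBLAzer read first, then CellTiter-Glo 30 min RT, luminescence.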

Chain of Androgen receptor (Homo sapiens) (P10275 whole entry, looked up): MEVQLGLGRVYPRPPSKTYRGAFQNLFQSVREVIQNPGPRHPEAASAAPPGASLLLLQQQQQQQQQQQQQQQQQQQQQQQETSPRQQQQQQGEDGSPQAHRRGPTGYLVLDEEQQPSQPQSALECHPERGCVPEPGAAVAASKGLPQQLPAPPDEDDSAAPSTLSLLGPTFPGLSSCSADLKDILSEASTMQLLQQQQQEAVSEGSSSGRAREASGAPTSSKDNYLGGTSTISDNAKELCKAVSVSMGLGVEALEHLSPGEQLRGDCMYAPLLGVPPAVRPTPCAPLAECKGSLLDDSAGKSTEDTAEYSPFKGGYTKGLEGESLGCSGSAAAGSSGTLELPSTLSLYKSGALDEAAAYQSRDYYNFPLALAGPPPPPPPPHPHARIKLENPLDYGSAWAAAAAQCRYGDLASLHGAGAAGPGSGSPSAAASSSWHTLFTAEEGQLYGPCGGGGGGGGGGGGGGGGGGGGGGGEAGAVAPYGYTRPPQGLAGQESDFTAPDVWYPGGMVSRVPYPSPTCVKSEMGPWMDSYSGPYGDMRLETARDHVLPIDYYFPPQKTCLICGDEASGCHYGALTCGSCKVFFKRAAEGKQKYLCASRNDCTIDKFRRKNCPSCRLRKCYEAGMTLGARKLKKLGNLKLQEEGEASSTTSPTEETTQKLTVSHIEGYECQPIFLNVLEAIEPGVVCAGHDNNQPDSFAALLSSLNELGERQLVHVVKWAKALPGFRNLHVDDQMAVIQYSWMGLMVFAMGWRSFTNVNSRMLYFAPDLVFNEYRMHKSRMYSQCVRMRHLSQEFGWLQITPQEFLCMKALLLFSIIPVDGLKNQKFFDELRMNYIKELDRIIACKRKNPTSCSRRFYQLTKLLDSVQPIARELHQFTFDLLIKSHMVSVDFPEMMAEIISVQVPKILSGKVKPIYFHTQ
Chain of Progesterone receptor (Homo sapiens) (P06401 whole entry, looked up): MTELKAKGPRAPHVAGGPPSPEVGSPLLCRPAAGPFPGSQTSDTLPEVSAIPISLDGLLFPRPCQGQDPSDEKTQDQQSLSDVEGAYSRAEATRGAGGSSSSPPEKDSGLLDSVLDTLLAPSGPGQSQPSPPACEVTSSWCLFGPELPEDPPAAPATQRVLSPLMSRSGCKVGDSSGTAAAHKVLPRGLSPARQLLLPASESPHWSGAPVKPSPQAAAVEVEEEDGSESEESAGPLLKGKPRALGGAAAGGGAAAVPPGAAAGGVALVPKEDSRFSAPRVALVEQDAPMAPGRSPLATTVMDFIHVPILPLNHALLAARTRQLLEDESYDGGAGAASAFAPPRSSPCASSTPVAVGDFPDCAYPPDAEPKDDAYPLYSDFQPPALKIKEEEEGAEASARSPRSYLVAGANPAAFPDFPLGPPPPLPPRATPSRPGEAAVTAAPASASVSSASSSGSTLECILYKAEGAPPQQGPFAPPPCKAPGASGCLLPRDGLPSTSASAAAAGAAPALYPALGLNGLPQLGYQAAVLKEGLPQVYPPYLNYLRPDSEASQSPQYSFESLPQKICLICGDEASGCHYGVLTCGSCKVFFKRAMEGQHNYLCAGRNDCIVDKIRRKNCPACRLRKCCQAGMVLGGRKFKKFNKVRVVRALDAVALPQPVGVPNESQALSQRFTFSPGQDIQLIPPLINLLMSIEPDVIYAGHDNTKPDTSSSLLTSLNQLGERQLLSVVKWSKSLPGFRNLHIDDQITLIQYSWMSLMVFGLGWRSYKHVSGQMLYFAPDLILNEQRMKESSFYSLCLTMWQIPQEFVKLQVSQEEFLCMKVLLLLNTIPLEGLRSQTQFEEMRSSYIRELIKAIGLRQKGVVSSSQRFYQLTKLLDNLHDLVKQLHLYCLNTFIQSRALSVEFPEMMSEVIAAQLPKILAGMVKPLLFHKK
Chain of Estrogen receptor (Homo sapiens) (P03372 whole entry, looked up): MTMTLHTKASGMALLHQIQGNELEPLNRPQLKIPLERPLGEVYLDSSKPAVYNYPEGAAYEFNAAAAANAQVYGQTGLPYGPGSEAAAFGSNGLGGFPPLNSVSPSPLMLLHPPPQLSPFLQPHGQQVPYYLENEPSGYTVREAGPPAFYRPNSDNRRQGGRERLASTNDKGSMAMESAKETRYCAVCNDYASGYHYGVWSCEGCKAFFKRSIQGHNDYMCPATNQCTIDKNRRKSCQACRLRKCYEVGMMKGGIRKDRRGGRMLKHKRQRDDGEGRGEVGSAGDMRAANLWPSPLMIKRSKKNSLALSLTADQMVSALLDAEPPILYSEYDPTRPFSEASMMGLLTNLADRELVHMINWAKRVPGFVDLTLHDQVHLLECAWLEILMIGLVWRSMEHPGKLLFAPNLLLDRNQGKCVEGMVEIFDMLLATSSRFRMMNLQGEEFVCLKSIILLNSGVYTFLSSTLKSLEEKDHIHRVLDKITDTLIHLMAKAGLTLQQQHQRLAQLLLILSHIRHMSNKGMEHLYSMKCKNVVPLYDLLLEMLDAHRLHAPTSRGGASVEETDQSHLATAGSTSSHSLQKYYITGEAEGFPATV
Chain of Thyrotropin-releasing hormone receptor (Homo sapiens) (P34981 whole entry, looked up): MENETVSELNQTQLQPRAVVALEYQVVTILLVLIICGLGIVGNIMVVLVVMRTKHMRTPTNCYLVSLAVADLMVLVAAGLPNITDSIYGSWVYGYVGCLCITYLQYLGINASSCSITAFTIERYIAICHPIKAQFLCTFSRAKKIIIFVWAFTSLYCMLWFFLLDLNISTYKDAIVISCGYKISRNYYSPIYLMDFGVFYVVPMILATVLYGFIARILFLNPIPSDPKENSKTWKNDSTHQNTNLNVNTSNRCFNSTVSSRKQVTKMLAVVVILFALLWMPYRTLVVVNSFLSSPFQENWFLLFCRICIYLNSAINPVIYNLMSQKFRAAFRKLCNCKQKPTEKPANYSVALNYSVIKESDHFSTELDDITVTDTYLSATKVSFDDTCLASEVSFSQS
Chain of Thyrotropin receptor (Homo sapiens) (P16473 whole entry, looked up): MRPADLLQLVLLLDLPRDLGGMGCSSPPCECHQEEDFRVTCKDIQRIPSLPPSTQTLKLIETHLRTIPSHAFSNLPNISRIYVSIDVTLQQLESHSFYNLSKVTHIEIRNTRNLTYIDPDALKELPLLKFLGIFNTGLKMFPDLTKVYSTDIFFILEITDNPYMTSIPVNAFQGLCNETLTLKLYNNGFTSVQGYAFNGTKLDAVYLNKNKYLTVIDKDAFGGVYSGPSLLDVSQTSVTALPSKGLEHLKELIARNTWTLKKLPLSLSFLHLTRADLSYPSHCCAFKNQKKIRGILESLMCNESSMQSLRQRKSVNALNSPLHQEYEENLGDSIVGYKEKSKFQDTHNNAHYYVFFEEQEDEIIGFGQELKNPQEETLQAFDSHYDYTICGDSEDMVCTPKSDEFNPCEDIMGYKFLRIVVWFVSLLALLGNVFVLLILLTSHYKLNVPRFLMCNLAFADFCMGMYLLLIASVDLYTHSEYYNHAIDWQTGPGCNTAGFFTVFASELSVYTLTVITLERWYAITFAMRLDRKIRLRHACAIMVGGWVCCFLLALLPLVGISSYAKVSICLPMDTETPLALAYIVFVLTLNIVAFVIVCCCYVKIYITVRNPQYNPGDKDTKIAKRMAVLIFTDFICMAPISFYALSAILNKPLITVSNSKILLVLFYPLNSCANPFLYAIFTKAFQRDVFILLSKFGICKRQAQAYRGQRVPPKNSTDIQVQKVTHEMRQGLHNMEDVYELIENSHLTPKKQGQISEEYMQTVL

Row | Structure (SMILES) | Potency [1] | Potency [2] | Potency [3] | outcome [4] | Potency [5] | Potency [6] | outcome [7] | Potency [8] | Potency [9] | Potency [10] | Potency [11] | Potency [12] | Potency [13] | Potency [14] | Potency [15] | Potency [16] | Potency [17] | Potency [18] | Potency [19]
1 | CCc1cccc(C)c1 | inactive | inactive | inactive | inactive | inactive | inactive | inactive | inactive | inactive | inactive | inactive | inactive | inactive | inactive | inactive | inactive | inactive |  | 
2 | CCC(C)c1cc([N+](=O)[O-])cc([N+](=O)[O-])c1OC(=O)OC(C)C (stereo unspecified) | 61.1 µM (active) | inactive |  | inactive | inactive | 54.5 µM (active) |  |  | inactive |  | inactive | inactive |  | inactive |  | 34.4 µM (active) | inactive |  | 
3 | C(=C/c1ccccc1)/c1ccccc1 | inactive | inactive | inactive | inactive | inactive | inactive | inactive | inactive | inactive | inactive | inactive | inactive | inactive | inactive | inactive | inactive | inactive |  | 
4 | Cc1ccc(N)cc1O | inactive |  | inactive | inactive |  |  |  |  |  |  |  | inactive |  | inactive | inactive |  | inactive | inactive | 
5 | COc1ccc(C#N)cc1 | inactive | inactive | inactive | inactive | inactive |  | inactive | inactive |  | inactive | inactive | inactive | inactive | inactive | inactive | inactive | inactive |  | 
6 | C=CC(=O)OCCOCC(CC)(COCCOC(=O)C=C)COCCOC(=O)C=C | 40.2 µM (active) |  |  | inactive | inactive | 35.8 µM (active) |  | 28.4 µM (active) | 63.7 µM (active) | 63.7 µM (active) | inactive | inactive | inactive |  |  | 63.7 µM (active) | inactive |  | 89.9 µM (active)
7 | [O]=[Zr] | inactive | inactive |  | inactive | inactive | inactive | inactive | inactive | inactive | inactive | inactive |  | inactive | inactive |  | inactive | inactive |  | 
8 | CN(C)c1ccc(N=NS(=O)(=O)O)cc1 | 16.2 µM (active) |  |  |  |  | 38.6 µM (active) | inactive |  |  |  | inactive |  | inactive | inactive | inactive | 20.4 µM (active) | inactive | inactive | 
9 | CCCCCCCCCCCCCOP(=O)(O)O | inactive | inactive | inactive | inactive | inactive |  |  |  |  | inactive | inactive | inactive | inactive |  | inactive | inactive | inactive |  | 
10 | Cc1cccc(Br)c1 | inactive |  |  | inactive | inactive | inactive | inactive | 10.9 µM (active) | 54.8 µM (active) |  | inactive | inactive | inactive |  |  |  | inactive |  | 27.4 µM (active)
11 | CCCN(CCc1cccs1)[C@H]1CCc2c(O)cccc2C1 | inactive | inactive | inactive | inactive | inactive | inactive | inactive | 29.8 µM (active) | inactive | inactive | inactive | inactive | inactive |  | inactive |  | inactive |  | 
12 | CN1CCN(C2Cc3ccccc3Sc3ccc(Cl)cc32)CC1 (stereo unspecified) |  |  |  |  |  |  |  |  |  |  |  |  |  |  |  |  |  | inactive | 
13 | CCCCCCCCCCOCC(O)CN (stereo unspecified) |  |  |  |  |  |  |  |  |  |  |  |  |  |  |  |  |  | inactive | 

— PubChem BioAssay (Tox21)
